Results as given in PubChem BioAssay (NCATS).
Inconclusive results are not listed. Activity calls are given as the source filed them. Calls come from the whole dose curve; as a rule, active = well fitted inhibition curve with a large enough effect; inconclusive = small, poorly fitted or top-dose-only effect; inactive = flat fitted curve, though single readings scatter.

Assay: P-glycoprotein substrates identified in KB-8-5-11 adenocarcinoma cell line, qHTS therapeutic library screen (AID 1346987); note: nearly all actives have a fitted effect of over 65% in size
Conditions: KB-8-5-11 (P-gp overexpressing) viability, CellTiter-Glo, 72 h; series mostly up to 44.5 µM; activity change, negative = cytotoxicity: at the top concentration
How it was run: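 Luminescence from CellTiter-Glo, read 5 min after addition, quantified survival of KB-8-5-11 (P-gp-overexpressing) cells exposed to compounds for 72 h. AC50 was derived from concentration-response curves.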
% is set by controls: 0 for no effect and ±100 for the full control effect; potency is the fitted concentration of half-maximal effect.

SMILES	outcome	Potency	activity change, negative = cytotoxicity
CC(C)=CCC[C@](C)(O)[C@H]1CC[C@]2(C)[C@@H]1[C@H](O)CC1[C@@]3(C)CC[C@H](O)C(C)(C)[C@@H]3[C@@H](O[C@@H]3O[C@H](CO)[C@@H](O)[C@H](O)[C@H]3O[C@@H]3O[C@H](CO)[C@@H](O)[C@H](O)[C@H]3O)C[C@]12C (stereo not given in full)	inactive [at 17.3 µM]	–	–
COC(=O)N1CCC(n2ncc3c(N4CCOCC4)nc(-c4ccc(NC(=O)Nc5ccc(CO)cc5)cc4)nc32)CC1	–	2590 nM (active)	–
CCOCc1nc2c(N)nc3ccccc3c2n1CC(C)(C)O	–	–	-14.9% (inactive)
CCOc1cc(CC(=O)NC(CC(C)C)c2ccccc2N2CCCCC2)ccc1C(=O)O (stereo not given)	–	–	2.13% (inactive)
C[C@@H]1O[C@@H](O[C@@H]2[C@@H](O)[C@@H](O[C@]3(CO)O[C@H](CO)[C@@H](O)[C@@H]3OC(=O)/C=C/c3ccc(O)cc3)O[C@H](CO)[C@H]2OC(=O)/C=C/c2ccc(O)cc2)[C@H](O)[C@H](O)[C@H]1O[C@@H]1O[C@@H](C)[C@H](O[C@@H]2OC[C@](O)(CO)[C@H]2O)[C@@H](O)[C@H]1O	–	–	9.01% [at 9.29 µM] (inactive)
COC(=O)C1=C2Nc3ccccc3C23CCN2CCCC(C(C)O)(C1)C23 (stereo not given)	–	–	0.215% (inactive)
C[C@@H]1O[C@@H](O[C@H]2[C@H](O)[C@@H](O)[C@H](OC[C@H]3O[C@@H](OC(=O)[C@]45CCC(C)(C)C[C@H]4C4=CCC6[C@@]7(C)CC[C@H](O[C@@H]8OC[C@H](O)[C@H](O[C@@H]9O[C@H](CO)[C@@H](O)[C@H](O)[C@H]9O)[C@H]8O)[C@@](C)(CO)C7CC[C@@]6(C)[C@]4(C)CC5)[C@H](O)[C@@H](O)[C@@H]3O)O[C@@H]2CO)[C@H](O)[C@H](O)[C@H]1O (stereo not given in full)	inactive [at 9.29 µM]	–	–
CC1CCC2(OC1)OC1CC3C4CCC5C[C@@H](O[C@@H]6O[C@H](CO[C@@H]7OC[C@@H](O)[C@H](O)[C@H]7O)[C@H](O)[C@H](O)[C@H]6O)CC[C@]5(C)C4CC[C@]3(C)C1C2C (stereo not given in full)	inactive [at 17.3 µM]	–	–
C/C=C(\C)C(=O)OCC1OC(OC2OC(COC(=O)/C(C)=C/C)C(OC3OC(CO)C(OC(=O)/C(C)=C/C)C(OC(=O)/C(C)=C/C)C3O)C(O)C2O)C(O)C(O)C1OC1OC(CO)C(OC(=O)/C(C)=C/C)C(OC(=O)/C(C)=C/C)C1O (stereo not given)	–	–	8.2% [at 9.29 µM] (inactive)
COc1ccc2nc(S(=O)(=O)Cc3ncc(C)c(OC)c3C)[nH]c2c1	–	–	-17.6% (inactive)
CC(C)(O)/C=C/C1=CC(=O)[C@@](C)(O)C[C@H]1O	–	–	7.04% (inactive)
COc1cccc(-c2cc(NCc3ccc4c(c3)OCO4)nc(N)n2)c1	–	164 nM (active)	–
C=C(C(=O)OC)C1C(O)CC2(C)C(=O)CCC(O)(CO)C2C1O (stereo not given)	inactive	–	–
C[C@@H]1[C@H]2[C@H](O[C@@H]3O[C@H](CO)[C@@H](O)[C@H](O)[C@H]3O)OC=C(C(=O)O)[C@H]2C[C@@H]1O	–	–	-1.03% (inactive)
CC(=O)O[C@H]1C[C@@](O)(C(C)C)C2[C@@H](OC(=O)c3ccc(O)cc3)C[C@@]3(C)O[C@H]3C[C@]21C (stereo not given in full)	–	–	-6.91% [at 17.3 µM] (inactive)
COC(=O)C1(C)c2[nH]c3ccccc3c2CCN1C(=O)CCl (stereo not given)	–	10300 nM (active)	–
C=C1CCC2C(C)(C)C(O)CCC2(C)C1CCC(C)CCOC(C)=O (stereo not given)	–	–	-0.883% (inactive)
COc1cccc2cc3c(c(O[C@@H]4O[C@H](CO[C@@H]5O[C@H](CO)[C@@H](O)[C@H](O)[C@H]5O)[C@@H](O)[C@H](O)[C@H]4O)c12)C(C)OC3=O (stereo not given in full)	–	–	-0.811% [at 17.3 µM] (inactive)
Cc1cnc(NC(=O)Nc2cc(Br)c(C)cc2OCC2CNCCO2)cn1 (stereo not given)	–	8200 nM (active)	–
C=C[C@H]1CN2CC[C@H]1C[C@@H]2C(O)c1ccnc2ccc(OC)cc12 (stereo not given in full)	–	–	-3.65% (inactive)
CC1CCC2(C(=O)O)CCC3(C)C(=CCC4C5(C)CCC(OC(=O)/C=C/c6ccccc6)C(C)(C)C5CCC43C)C2C1C (stereo not given)	–	–	-2.86% [at 17.3 µM] (inactive)
CC(C)=CCC/C(C)=C/CC/C(C)=C/COC1OC(COC2OCC(OC3OCC(O)C(O)C3O)C(O)C2O)C(O)C(OC2OC(C)C(OC3OC(C)C(OC4OCC(OC5OC(C)C(O)C(O)C5O)C(O)C4O)C(O)C3O)C(O)C2O)C1O (stereo not given)	–	–	7.18% [at 9.29 µM] (inactive)
CS(=O)(=O)N(CC(=O)NCC1CC1)c1cc(C(F)(F)F)ccc1Cl	–	–	-5.71% (inactive)
COc1cc2c(cc1OC)-c1[nH]nc(Nc3cccc(F)c3)c1C2	–	92 nM (active)	–
CO[C@H]1C[C@@H]2CC[C@@H](C)[C@@](O)(O2)C(=O)C(=O)N2CCCC[C@H]2C(=O)O[C@H]([C@H](C)C[C@H]2CC[C@@H](OP(C)(C)=O)[C@H](OC)C2)CC(=O)[C@H](C)/C=C(\C)[C@@H](O)[C@@H](OC)C(=O)[C@H](C)C[C@H](C)/C=C/C=C/C=C/1C	–	–	-10.2% (inactive)
